A selection: hits, their analogues and other compounds. The true share with any hit is near 2.9%.
pPAFAH FP inh: inhibitors of human plasma PAF acetylhydrolase (pPAFAH); Q13093; recombinant pPAFAH, FP-rhodamine probe fluorescence polarization; inhibition, % at 3.39 µM; 1.5% of 330,000 active; AID 463082;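 active = inhibition above the mean inhibition across the screen plus 3 SD, cut at about 25% in these data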;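 also: inhibitors block binding of the rhodamine activity-based probe so polarization drops; 0% = enzyme with DMSO and 100% = wells lacking pPAFAH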
PAFAH1B2 FP inh: blocks human PAF acetylhydrolase 1b catalytic subunit 2. recombinant PAFAH1B2, FP-rhodamine activity probe, fluorescence polarization. inhibition, % at 3.39 µM. 1.2% of 340,000 active;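 active = inhibition above the mean of all tested compounds plus 3 SD, cut at about 24% in these data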;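 also: 0% = enzyme with DMSO and 100% = wells lacking PAFAH1B2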
ZTA DNA inh: blocks Epstein-Barr virus ZTA, an EBNA-1 counter-screen; ZTA-DNA binding, fluorescence polarization; P03206; inhibition, % at 11 µM; 0.15% of 320,000 active; in the data active = inhibition above about 33%
Target sequence (P03206 whole entry, looked up): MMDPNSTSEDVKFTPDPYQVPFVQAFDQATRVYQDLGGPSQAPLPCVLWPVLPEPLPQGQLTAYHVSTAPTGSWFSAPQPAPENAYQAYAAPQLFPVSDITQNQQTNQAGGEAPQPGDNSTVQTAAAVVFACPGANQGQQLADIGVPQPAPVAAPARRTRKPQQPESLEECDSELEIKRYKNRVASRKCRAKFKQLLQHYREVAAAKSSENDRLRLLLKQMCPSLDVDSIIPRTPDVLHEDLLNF
EBNA-1 inh: blocks EBNA-1 binding to DNA; EBNA-1 DNA binding, fluorescence polarization; inhibition, % at 14.8 µM; 0.34% of 300,000 active; in the data active = inhibition above about 28%
PAFAH2 FP inh: inhibitors of human PAFAH2; AID 492956; Q99487; inhibition, % at 3.39 µM; recombinant PAFAH2, FP-rhodamine activity probe, fluorescence polarization; 0.99% of 340,000 active;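 active = inhibition above the mean over all tested compounds plus 3 SD, cut at about 30% in these data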;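 also: inhibitors block probe labeling of enzyme so polarization drops; 0% = enzyme with DMSO and 100% = wells lacking PAFAH2 protein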
PAFAH1B3 inh: inhibitors of human PAFAH1B3; Q15102; recombinant PAFAH1B3, FP-rhodamine probe, fluorescence polarization; inhibition, % at 3.39 µM; 0.28% of 340,000 active; AID 492972;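 active = inhibition above the screen-wide average of all tested compounds plus 3 SD, cut at about 25% in these data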;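 also: 0% = enzyme with DMSO only and 100% = wells lacking PAFAH1B3 protein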
Target sequence (Q15102 whole entry, looked up): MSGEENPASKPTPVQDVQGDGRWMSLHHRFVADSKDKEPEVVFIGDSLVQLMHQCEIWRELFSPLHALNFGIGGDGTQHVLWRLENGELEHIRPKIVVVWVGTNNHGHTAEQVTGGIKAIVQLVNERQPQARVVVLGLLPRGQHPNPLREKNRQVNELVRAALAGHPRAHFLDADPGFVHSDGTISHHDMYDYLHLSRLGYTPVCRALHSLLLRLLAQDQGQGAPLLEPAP
PAFAH1B3 conf FP: PAFAH1B3 (human) inhibition, confirmed; AID 493032; recombinant PAFAH1B3, FP-Rh activity-based probe, fluorescence polarization; 30% of 390 active; shares compounds with PAFAH1B3 inh; inhibition, % at 3.39 µM;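 active = average inhibition over triplicate runs above the hit cutoff set in the earlier primary screen, cut at about 25% in these data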;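 also: 0% = enzyme with DMSO and 100% = wells lacking PAFAH1B3 protein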
Numbers without * were called inactive; x = no result given; ! = not confirmed by another sample.

SMILES | pPAFAH FP inh | PAFAH1B2 FP inh | ZTA DNA inh | EBNA-1 inh | PAFAH2 FP inh | PAFAH1B3 inh | PAFAH1B3 conf FP
CCOC(=O)c1ccccc1N1C(=O)CSC1=S | -0.9 | -2.2 | -1.1 | 5.4 | -0.1 | 38.0* | 37.9*
Cc1ccc(NC2=C(N3CCCCC3)C(=O)c3ccccc3C2=O)cc1 | -0.6 | 12.5 | 2.5 | 0.0 | 28.9 | 41.2* | 16.9
CNCCCC12CCC(c3ccccc31)c1ccccc12 | -1.0 | -1.1 | -9.2 | 1.6 | 2.2 | 50.2*! | 6.8
CC(=O)c1cccc(NC(=O)CSc2ccc(-c3ccco3)nn2)c1 | 1.7 | 7.8 | 1.2 | 5.4 | 3.0 | -1.5 | x
O=C(NCCOc1ccccc1F)c1ccc2c(=O)n3c(nc2c1)CCC3 | 1.5 | -5.5 | 7.8 | x | 6.5 | -7.0 | x
CCOC(=O)c1c(C)n(S(=O)(=O)c2ccc(C)cc2)c2ccc(O)c(C(=O)O)c12 | 4.8 | 2.9 | 21.7 | 13.0 | 17.4 | 3.5 | x
O=C(O)c1ccc(Cl)c(S(=O)(=O)N(Cc2ccccc2)c2ccccc2)c1 | 0.1 | 22.4 | 0.8 | 3.4 | 12.7 | -5.5 | x
CC(=O)N(/N=C1\Sc2ccccc2C1=O)c1cccc(C)c1 | -6.4 | 7.2 | -16.3 | -10.1 | 7.4 | 42.1* | 53.6*
Cc1ccc(NC(=O)CSCC(=O)N2CCN(Cc3ccc4c(c3)OCO4)CC2)cc1 | 6.0 | 1.9 | 12.3 | -2.2 | 1.7 | 5.6 | x
CN(Cc1nc(-c2ccccc2)no1)C1CCOCC1 | 4.3 | 1.9 | -2.2 | -6.3 | -0.3 | 3.2 | x
O=Nc1c(O)[nH]c2ccc(Cl)cc12 | 5.6 | 15.7 | -1.9 | 14.1 | 5.3 | 25.5* | 33.8*
COc1ccc2cc(C(=O)N/N=C/c3sc4ccccc4c3O)ccc2c1 | 24.0 | 18.6 | -6.3 | -3.5 | -6.2 | 30.4* | 19.1
On1nnc2c3ccccc3c3ccccc3c21 | 3.3 | 10.4 | 0.9 | 8.4 | 3.0 | 38.1* | 41.5*
CCN(CC)C(=O)c1ccc(S(=O)(=O)c2ccccc2)cc1 | 2.9 | 2.0 | -11.3 | -6.1 | 5.2 | 8.4 | x
CCOCCCN1CC(=O)N2[C@@H](Cc3c([nH]c4ccccc34)C2(C)C)C1=O | 2.1 | -2.2 | -1.0 | -4.4 | -7.9 | 12.8 | x
O=C(Cc1c[nH]c2ccccc12)N1CCN(S(=O)(=O)c2ccc(Cl)cc2)CC1 | x | 22.4 | x | x | -0.3 | -0.4 | x
COc1ccccc1NC1=C(N2CCCCC2)C(=O)c2ccccc2C1=O | -7.1 | 7.3 | 11.7 | -1.8 | 13.4 | 42.3* | 20.9
Cc1ccc(CN2CCSc3ccc(C(=O)NC4CCCC4)cc32)cc1 | -1.3 | 1.5 | -5.1 | -3.1 | -5.3 | 7.2 | x
CCOC(=O)C1CCCN(C(=O)c2cccc(NC(=O)C(CC)CC)c2)C1 (centres undefined) | 5.5 | 1.4 | -16.4 | -8.1 | -2.7 | 1.3 | x
O=C(/C=C/c1ccc(O)cc1)c1ccc(NC2=C(N3CCCCC3)C(=O)c3ccccc3C2=O)cc1 | 6.7 | 13.7 | -4.5 | 2.1 | 25.0 | 53.8* | 21.7
COc1ccc(N2CS(=O)CC2=O)cc1 (centres undefined) | 1.2 | 2.5 | 1.1 | -9.3 | 0.1 | 42.9* | 5.2
Cc1ccc(C(=O)O/N=C(\N)c2ccccn2)cc1C | 7.8 | 3.6 | -0.3 | -4.9 | 15.4 | 4.0 | x
COCCOc1cc(NC(=O)CS(=O)(=O)CC(=O)N(C)C)c(Cl)cc1Cl | -1.0 | 7.0 | 11.2 | -4.6 | -0.1 | -0.9 | x
Cc1ccc(S(=O)(=O)NNC(=O)c2cc(C)cs2)cc1 | 4.7 | 8.0 | 12.8 | 5.3 | -7.1 | 2.6 | x
CC(=O)c1ccc(NC(=O)CNC2CCCCC2)cc1 | -10.8 | 16.4 | -9.7 | -6.8 | 21.7 | 30.5* | 6.3
CCOC(=O)N1CCN(C(=O)Cc2ccc(Cl)cc2)CC1 | 0.8 | 2.8 | -15.3 | -0.8 | 1.5 | 6.2 | x
COc1ccc(C(=O)c2c(C(F)(F)F)oc3c2C(=O)c2ccccc2C3=O)cc1 | 8.7 | 10.3 | 3.6 | -11.7 | 4.5 | 26.8* | 24.9
O=C(OCc1ccccn1)c1ccc(COc2ccc3ccccc3c2)o1 | 14.1 | 3.0 | 13.0 | -8.7 | -2.5 | 1.1 | x
Cc1cc(C)c2c(N)c(S(=O)c3ccc(C(C)(C)C)cc3)sc2n1 (centres undefined) | 1.4 | 6.4 | -3.1 | -1.4 | -3.5 | -4.7 | x
NS(=O)(=O)c1ccc(-c2ccc(/C=C3\NC(=S)NC3=O)o2)cc1 | 15.3 | 2.5 | 10.2 | 1.4 | -1.5 | 34.0* | 11.7
